Most compounds without a hit are left out; they make up all but 3.4% or so of the library.
GAA850 FXN act: FXN promoter activators, primary screen, cell-based, luciferase luminescence, HEK293 lucGAA850; 360,000 tested, 0.56% active; AID 540364, 2011; activation, % at 6 µM; HEK293 lucGAA850 FXN promoter luciferase reporter, 24 h; percent of 10 µM SAHA response;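 active = activation above the average of all compounds screened plus 3 SD, cutoff fixed separately per campaign, cut at about 7.5% in these data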;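 also: 0% = DMSO wells and 100% = 10 µM SAHA wells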
SMARCA2 activ: SMARCA2 (BRM) function activators, primary screen, cell-based, luminescence, high throughput; 370,000 tested, 1% active; AID 652017, 2013; activation, % at 9.1 µM; MG213 cells, MMTV-luciferase reporter, dexamethasone, overnight; in the data active = activation above about 7.8%;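 also: 0% = vehicle wells and 100% = reference activator wells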
Cardio protect: cardioprotection against H2O2-induced cell death, primary screen, uHTS, H9c2 cells, ATPLite luminescence. 360,000 tested, 0.63% active. H9c2 cardiomyocytes, H2O2 injury protection, 2 h. protection from H2O2 cell death, % at 20 µM;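 active = compounds giving at least 50% protection of heart cells from peroxide-induced death in the single-dose screen, raw or plate-pattern-corrected value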;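 also: 0% = DMSO wells with peroxide and 100% = DMSO wells without peroxide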
Gli-Sufu block: Gli-Sufu pathway antagonists, primary screen, luciferase luminescence, Sufu-KO-LIGHT cells, uHTS; Sufu-KO-LIGHT fibroblasts, Gli luciferase reporter luminescence; 340,000 tested, 0.74% active; inhibition, % at 5 µM;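 active = inhibition above about 55%, limit read from the data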;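 also: 0% = DMSO-treated cells and 100% = wells with medium but no cells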
GalR3 antagonist: GalR3 antagonists in HEK293 cells, primary screen, cell-based, fluorescence readout; Galanin receptor type 3 (Homo sapiens), O60755; HEK293 GalR3-CNG cAMP membrane potential fluorescence; galR3 body fused to GalR1 C-terminus; inhibition, % at 3 µM; 360,000 tested, 0.44% active;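 active = inhibition above the screen-wide average plus 3 SD, cut at about 13% in these data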;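 also: forskolin and galanin both at EC90 stimulate the cells; cAMP rise reported by CNG channel membrane potential dye signal; 0% = forskolin plus galanin with DMSO and 100% = forskolin alone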
Target sequence (O60755 1-299 limits assumed): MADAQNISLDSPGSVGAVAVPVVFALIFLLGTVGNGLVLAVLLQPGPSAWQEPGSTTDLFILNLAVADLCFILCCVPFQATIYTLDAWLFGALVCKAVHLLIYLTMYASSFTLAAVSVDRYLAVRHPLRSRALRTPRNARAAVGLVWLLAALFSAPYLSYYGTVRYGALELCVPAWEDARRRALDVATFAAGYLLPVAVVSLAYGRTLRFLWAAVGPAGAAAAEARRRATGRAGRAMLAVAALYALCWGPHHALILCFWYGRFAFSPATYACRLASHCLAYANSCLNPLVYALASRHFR
COUP-TFII inh: NR2F2 transcriptional activity inhibitors, primary screen, cell-based, luciferase reporter, HEK293T, luminescence | COUP transcription factor 2 (Homo sapiens), P24468 | HEK293T NGFI-A luciferase reporter | inhibition, % at 8.6 µM | 370,000 tested, 0.7% active;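 active = inhibition above a per-plate cutoff, mean inhibition of test wells between control levels plus 3 SD, cut at about 38% in these data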;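 also: cells cotransfected with COUP-TFII expression vector driving the NGFI-A reporter; 0% = median of COUP-TF2 test wells and 100% = reporter-only cells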
Target sequence (P24468 whole entry, looked up): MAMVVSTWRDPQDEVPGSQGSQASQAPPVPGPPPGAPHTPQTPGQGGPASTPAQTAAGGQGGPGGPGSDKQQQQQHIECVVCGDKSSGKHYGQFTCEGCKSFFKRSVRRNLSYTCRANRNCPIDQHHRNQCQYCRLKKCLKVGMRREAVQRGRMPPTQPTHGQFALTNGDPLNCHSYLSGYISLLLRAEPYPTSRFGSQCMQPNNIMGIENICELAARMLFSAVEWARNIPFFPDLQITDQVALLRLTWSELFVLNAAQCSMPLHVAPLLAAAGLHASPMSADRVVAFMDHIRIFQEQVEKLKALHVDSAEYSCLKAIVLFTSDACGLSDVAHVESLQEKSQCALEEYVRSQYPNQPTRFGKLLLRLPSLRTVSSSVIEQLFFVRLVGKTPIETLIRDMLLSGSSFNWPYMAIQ
SMARCA2 conf: SMARCA2 (BRM) function activators, confirmation, cell-based, luminescence, triplicate; 3,500 tested, 30% active; AID 652260, 2013; MG213 cells, MMTV-luciferase with dexamethasone, overnight; MG213 cells expressing E1A, Rb sequestered; DMSO wells 0%, reference activator 100%; activation, % at 9.1 µM; shares compounds with SMARCA2 activ;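 active = activation above its plate's cutoff, the mean activation of tested wells plus 3 SD, cut at about 7.9% in these data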
VP16 Luc act: GAL4-VP16 luciferase reporter activation, counter-screen for SMARCA2 (BRM) activator project, cell-based, pG5luc, luminescence, high throughput | shares compounds with SMARCA2 activ | HEK293 GAL4-VP16 pG5luc reporter; scaled: DMSO wells 0%, SAHA wells 100% | activation, % at 9.1 µM | 3,500 tested, 41% active | AID 686939, 2013;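 active = activation above the solvent-only control well mean plus 3 SD, averaged across control plates, cut at about 5.2% in these data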
Numbers without * were called inactive; . = no result shown.

SMILES | GAA850 FXN act | SMARCA2 activ | Cardio protect | Gli-Sufu block | GalR3 antagonist | COUP-TFII inh | SMARCA2 conf | VP16 Luc act
COc1ccc(C2CC2C(=O)c2ccccn2)cc1 (centres undefined) | 6.3 | 8.6* | -6.4 | -29.4 | -4.6 | 5.7 | 4.5 | 4.7
COc1ccccc1CC1(C)NC(=O)N(CC(=O)N2CC(C)OC(C)C2)C1=O (centres undefined) | 0.5 | 0.1 | -1.1 | -12.4 | -4.1 | -1.5 | . | .
CCN(C[C@H]1N[C@@](Cc2ccccc2)(C(=O)OC)[C@H]2C(=O)N(Cc3ccccc3)C(=O)[C@@H]12)S(=O)(=O)c1ccc(C)cc1 | -0.9 | 10.2* | 10.8 | 15.6 | -4.4 | -0.4 | -6.6 | -0.9
CCCCCn1c(N2CCN(c3cccc(Cl)c3)CC2)nc2c1c(=O)[nH]c(=O)n2C | -1.1 | -3.9 | 13.2 | -10.4 | -3.2 | 7.8 | . | .
O=C1C=C(c2cccs2)C[C@H](c2ccccc2)[C@H]1n1nnc([N+](=O)[O-])n1 | -3.4 | 8.3* | -4.3 | -0.5 | -1.6 | 9.5 | 8.3* | 1.6
Cc1ccc(NC(=O)C2CCN(S(=O)(=O)c3ccc(C(C)(C)C)cc3)CC2)cc1S(=O)(=O)N1CCOCC1 | -1.3 | 8.4* | -6.9 | -0.5 | -3.4 | -3.5 | -6.8 | 0.2
O=C(Nc1ccc(OCc2ccccc2)cc1)c1cccnc1 | 1.6 | 3.5 | -2.5 | -13.9 | -2.4 | -20.4 | . | .
CC(=O)Nc1ccc(NC(=O)C(C)OC(=O)/C(C#N)=C/c2ccc(N(C)C)cc2)cc1 (centres undefined) | 2.6 | 8.0* | -7.9 | -5.4 | -5.8 | -24.8 | 8.7* | 7.3*
Cc1ccc2c(c1)N(CCC(=O)NCc1cccnc1)C(=O)CO2 | 0.9 | -1.7 | -1.2 | 2.7 | -2.4 | 19.5 | . | .
Cc1ccc(S(=O)(=O)N2CCCC(C(=O)NCc3ccco3)C2)cc1 (centres undefined) | . | 10.0* | . | . | . | 5.0 | 1.5 | 0.5
CC(C)(C)c1ccc(C(=O)NCC(=O)NCc2ccccn2)cc1 | 0.8 | 8.4* | 4.8 | -7.3 | -1.2 | -3.5 | 1.2 | 2.2
CCCCn1c(N)c(N(CCOC)C(=O)C(C)Oc2ccc(Cl)cc2)c(=O)[nH]c1=O (centres undefined) | -1.1 | -1.4 | 3.8 | -11.7 | -2.0 | 17.2 | . | .
CCCCn1c(N)c(N(CCOC)C(=O)c2c(C)noc2C)c(=O)[nH]c1=O | -0.7 | -1.5 | -0.5 | -2.4 | -2.8 | -10.8 | . | .
COc1c(C(=O)Nc2nccs2)ccc2ccccc12 | 3.2 | 10.2* | -6.3 | -82.8 | -11.4 | -30.5 | 10.2* | 10.8*
Cc1ccc(-c2nnc(-c3cccs3)o2)cc1 | 7.5 | 10.0* | -10.1 | -87.5 | -5.7 | -29.3 | 8.2* | 9.2*
Cc1ccc(Cl)c2c1NC(=O)C2(O)CC(=O)c1ccc(Br)cc1 (centres undefined) | 0.9 | 3.0 | -2.7 | 7.0 | -0.3 | -3.4 | . | .
c1ccc2nc(-c3ccc4c(c3)OCO4)ccc2c1 | 2.4 | -0.9 | -14.2 | -131.4 | -3.3 | -37.1 | . | .
Cc1ccc(NC(=O)c2ccc(OC(=O)C(C)Oc3ccc(Cl)cc3C)cc2)cc1 (centres undefined) | 2.8 | 11.2* | -2.2 | -73.7 | 3.1 | -5.6 | 8.0* | 1.1
CCC(C)(C)NC(=O)CN(C(=O)CCC(=O)Nc1nccs1)c1ccccc1C | 0.2 | -0.3 | 3.3 | -21.3 | -5.5 | 3.0 | . | .
CC(c1nc2ccccc2[nH]1)n1c(=O)c(-c2ccco2)nc2ccccc21 (centres undefined) | . | -0.4 | . | . | -2.2 | -17.6 | . | .
O=C(Nc1ccc(N2CCOCC2)cc1)c1ccc([N+](=O)[O-])o1 | 2.1 | 14.5* | -15.7 | -46.7 | 2.5 | -31.6 | 18.1* | 7.3*
C[C@H](O)[C@@H]1CN2CCc3ccc(N4CCOCC4)cc3[C@@H]2C[C@@H]1N(C)C(=O)c1ccco1 | . | -1.3 | . | . | . | -0.9 | . | .
CC(C)COc1ccc(C(=O)N(Cc2ccco2)C2CCS(=O)(=O)C2)cc1 (centres undefined) | -1.1 | -1.1 | -17.6 | -2.4 | -2.9 | 10.1 | . | .
CC(=O)c1ccc(OCc2cc(C(=O)N(C)CCOc3ccc(C)cc3)no2)cc1 | 6.1 | -0.5 | -21.2 | -49.8 | 0.1 | -27.0 | . | .
COc1ccc(NC2c3ccccc3C(=O)N2c2ccccn2)cc1Cl (centres undefined) | 0.1 | 8.2* | 13.1 | 1.6 | . | 10.5 | 1.6 | 0.6
SMILES | GAA850 FXN act | SMARCA2 activ | Cardio protect | Gli-Sufu block | GalR3 antagonist | COUP-TFII inh | SMARCA2 conf | VP16 Luc act
Cc1ccc(C(=O)NC2=NCCS2)cc1 | . | 8.8* | . | . | -6.3 | -52.0 | 7.2 | 13.4*
CCOC(=O)C(=O)NCC(c1cccs1)S(=O)(=O)c1ccc(C)cc1 (centres undefined) | 0.3 | -2.3 | -0.8 | 0.1 | -3.9 | -5.2 | . | .
O=S(=O)([N-]c1nc2ccccc2nc1-n1cc[n+](Cc2ccccc2)c1)c1ccc(Br)cc1 | -3.0 | 10.6* | -3.5 | 5.3 | -2.9 | -5.6 | 3.0 | 0.5
Cc1cc2nc(-c3ccc(SCC(=O)N4CCN(C(=O)c5ccco5)CC4)nc3)[nH]c2cc1C | 0.0 | 10.2* | -10.0 | -26.3 | -6.9 | -15.0 | 9.2* | 8.8*
COc1cc2c(cc1OC)CN(C(=O)C1CCN(S(=O)(=O)c3ccccc3F)CC1)CC2 | 1.5 | -2.2 | 3.4 | 37.5 | -6.1 | -14.5 | . | .
Cc1ccc(NC(=O)OC(C)CNC(=O)Oc2cccc(C)c2)cc1 (centres undefined) | 3.6 | 11.3* | -6.6 | -17.5 | -2.7 | -30.3 | 8.0* | 4.8
O=C(c1ccc(Br)o1)N1CCN(c2ccccn2)CC1 | 1.0 | -2.9 | 1.8 | 11.0 | -3.7 | 4.8 | . | .
CCc1sc(C(=O)NCc2ccco2)cc1C | 2.9 | 11.1* | 0.7 | 1.7 | -9.0 | -15.5 | -1.4 | 1.3
COc1ccc(NC(=O)/C=C/c2cccc(F)c2)cn1 | 4.2 | 11.6* | -3.6 | -106.7 | -3.6 | -36.2 | 3.2 | 10.4*
CC(C)n1nnnc1C1(C)CCCCC(=O)N1Cc1cccc(C(F)(F)F)c1 (centres undefined) | . | 6.3 | . | . | . | -7.4 | . | .
Oc1ccc(CNc2cccnc2)c2cccnc12 | . | . | . | . | . | -13.3 | . | .
COc1ccc(CCNC(=S)NCCc2ccc(OC)c(OC)c2)cc1OC | -1.5 | 0.0 | -3.1 | 3.5 | -7.9 | 1.8 | . | .
OCc1ccnc2oc3ccccc3c12 | 0.9 | 3.2 | 10.6 | 4.5 | -5.9 | -1.3 | . | .
COc1ccc(S[C@]2(C(=O)N(C)C)CC(=O)N(C(=O)/C=C/c3ccccc3)[C@@H]2c2ccc(OC)cc2)cc1 | . | -2.9 | . | . | . | 18.8 | . | .
